Holding throughout (type): functional
Assay [1] relates to Plasmodium falciparum. The assay is described as follows: GSK_TCMDC: Inhibition of Plasmodium falciparum 3D7 in whole red blood cells, using parasite LDH activity as an index of growth. Test compounds present at 2uM.
Assay [2] deals with Plasmodium falciparum. The assay is described as follows: GSK_TCMDC: Inhibition of Plasmodium falciparum Dd2 in whole red blood cells, using parasite LDH activity as an index of growth. Test compounds present at 2uM.
The subject of the next assay is HepG2. The assay is described as follows: GSK_TCMDC: Percent inhibition of human HepG2 cell line. Test compounds present at 10uM.

Usually Inhibition stands for the relative decrease from the control value, in per cent. Low values mean a weak effect, high ones a strong effect. In the case of `O=C(O)C(F)(F)F.c1cc(CNCCc2ccncc2)cc(-c2ccc(-c3nc4ccccc4[nH]3)cc2)c1`, the Inhibition in the assay on Plasmodium falciparum [1] is given as 99%; in the assay on Plasmodium falciparum [2] it was 97%; in the assay on HepG2, 28%.

For the compound `Cc1ccc(NC(=O)c2cc(Br)cc(N3CCCN(C)CC3)c2)cc1F.O=C(O)C(F)(F)F`, the Inhibition in the assay with Plasmodium falciparum [1] came to 87%; with Plasmodium falciparum [2], 1%; in the assay on HepG2, 15%.

On to `CN(Cc1cccc(F)c1)C1CCN(c2cc(NC(=O)c3cccc(F)c3)ccn2)CC1.O=C(O)C(F)(F)F`, for which the Inhibition is 94% with Plasmodium falciparum [1], 13% in the assay on Plasmodium falciparum [2] and 12% in the assay on HepG2.

Regarding `O=C(/C=C/c1ccc(Cl)c(Cl)c1)NCCCCCCN1CCN(C(=O)Nc2ccc(F)c(Cl)c2)CC1`, the Inhibition amounted to 86% with Plasmodium falciparum [1], 2% with Plasmodium falciparum [2] and 40% in the assay with HepG2.

In the case of `COc1ccc(-c2cccc(NC(=O)c3cccc(C#N)c3)c2)cc1CN1CCC(O)CC1.O=C(O)C(F)(F)F`, the Inhibition in the assay on Plasmodium falciparum [1] turned out to be 97%; with Plasmodium falciparum [2], 13%; with HepG2, 30%.

As to `Cc1cccc2nc(-c3cccc(-c4ccc(CN5CCC(C(N)=O)CC5)cc4)c3)[nH]c12.O=C(O)C(F)(F)F`, the Inhibition came to 89% with Plasmodium falciparum [1], 9% in the assay with Plasmodium falciparum [2] and 0% in the assay on HepG2.

For the compound `COc1ccccc1NC(=O)Nc1ccc(-c2cccc(-c3nc4ccccc4[nH]3)c2)cc1`, the results for the Inhibition in the assay on Plasmodium falciparum [1], in the assay on Plasmodium falciparum [2] and in the assay with HepG2 were 100%, 25% and 42%, respectively.

Consider `O=C(CCc1c[nH]cn1)Nc1cccc(-c2cccc(-c3nc4ccccc4[nH]3)c2)c1`, for which the Inhibition is reported as 100% with Plasmodium falciparum [1], 25% in the assay on Plasmodium falciparum [2] and 8% in the assay with HepG2.

`O=C(Cc1cccs1)NC(CCCN1CCC(Oc2cccc(Cl)c2)CC1)c1ccc(Cl)c(Cl)c1` (stereo not given): the Inhibition in the assay with Plasmodium falciparum [1] is on record as 86%; in the assay with Plasmodium falciparum [2] it was 70%; in the assay with HepG2, 39%.

Regarding `COc1ccc(CCn2c(=N)c(C(=O)NCc3ccccc3)cc3c(=O)n4ccccc4nc32)cc1`, the Inhibition is on record as 100% in the assay with Plasmodium falciparum [1], 18% in the assay with Plasmodium falciparum [2] and 14% in the assay with HepG2.

(Values after ChEMBL document CHEMBL1157539, “Thousands of chemical starting points for antimalarial lead identification” (Nature, 2010).)
